Screening results deposited in PubChem BioAssay by several laboratories.
Anthrax LF prot – inhibitors of Bacillus anthracis lethal factor protease; P15917; multiplex microsphere protease cleavage assay, LF; inhibition, % at 10 µM; 360,000 compounds, 0.12% hits
BoNT-A LC inh2 – blocks Botulinum neurotoxin A light chain protease; multiplex microsphere protease substrate cleavage, flow cytometry; inhibition, % at 10 µM; 360,000 compounds, 0.17% hits; AID 588499
BoNT-F LC inh – BoNT F light chain protease inhibition | 360,000 compounds, 0.22% hits | inhibition, % at 10 µM | Multiplex microsphere protease cleavage assay, flow cytometry; in the data active means inhibition above about 35%, passing the limit was not always enough; inconclusive means no clear call, values can overlap the other calls
PfHsp40 rescue – restores yeast growth despite PfHsp40 toxicity; 340,000 compounds, 0.68% hits; S. cerevisiae expressing PfHsp40, growth rescue, ATP luminescence; growth rescue, % at 12.5 µM; in the data active means growth rescue above about 28%, passing the limit was not always enough; inconclusive means no clear call, values can overlap the other calls;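 further: yeast W303a lacking pdr1 and pdr3 grown in galactose medium; growth measured after three days at 30 °C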
Autofluor counter – flagged as autofluorescent in microsphere protease counterscreen | AID 624483 | 360,000 compounds, 3.1% hits | fluorescence intensity (test concentration not listed) | compound autofluorescence counterscreen, microsphere flow cytometry; hits give high values; in the data active means fluorescence intensity above about 16000; inconclusive means no clear call, values can overlap the other calls
MazF activator – increases E. coli MazEF RNase cleavage of RNA. P0AE70. FAM/BHQ RNA-DNA oligo cleavage fluorescence, 5 h. activation, % at 20 µM. 350,000 compounds, 0.32% hits; in the data active means activation above about 50%
Hits are given with their value; - = inactive; ? = inconclusive; . = no result given. An excerpt weighted towards active compounds, which were near 4.3% of everything screened. Unless noted, no stated cut-off is given here; in the data, active means inhibition above about 30%; inconclusive means no clear call, values can overlap the other calls; inactive means below that.

SMILES	Anthrax LF prot	BoNT-A LC inh2	BoNT-F LC inh	PfHsp40 rescue	Autofluor counter	MazF activator
COc1cc(C2CC(=O)N(CC(=O)NCc3ccco3)c3ccccc3S2)cc(OC)c1OC (stereo unspecified)	-	-	-	-	24105	-
O=C(CN(Cc1ccccc1)S(=O)(=O)c1ccc(Br)cc1)NCc1ccco1	-	-	-	-	23735	-
Cc1ccccc1NC(=O)Cn1nc(-c2ccccc2)nc1-c1ccccc1	-	-	-	-	16150	-
COCCCNc1nc2ccccc2nc1NS(=O)(=O)c1ccc(C)cc1C	-	-	-	-	-	-
OCC(O)C1OC(c2ccco2)OC(CO)C1O (stereo unspecified)	-	-	-	-	-	-
O=C(c1ccc(Cn2cc(Br)cn2)cc1)N1CCN(c2ccccc2)CC1	-	-	-	-	23168	-
CNC(=S)NNC(=O)c1cc(C(C)(C)C)nn1Cc1ccc(F)cc1	-	-	-	-	-	-
CN(C)c1ccc(CNn2cnnc2SCc2ccccc2F)cc1	-	-	-	-	19034	-
O=C(OCC(=O)N1CCN(c2ccccc2)CC1)c1ccncc1	-	-	-	-	-	-
O=S(=O)(Nc1nc2ccccc2nc1N1CCN(CCO)CC1)c1cc(F)ccc1F	-	-	?	-	?	-
O=C(Nc1cccnc1)c1noc2c1CCCC2	-	-	-	-	26961	-
CCCNc1c(NS(=O)(=O)c2cccc(C#N)c2)c(=O)oc2ccccc12	-	-	-	-	-	-
CCOCC(=O)Nc1c(C(=O)Nc2ccc(OC)cc2OC)oc2ccccc12	-	?	-	-	24944	-
COc1ccc(CN2C(=O)NC3(CCCCC3)C2=O)cc1F	-	?	-	-	22242	-
O=C(NCC(=O)N1CCN(c2ccccc2O)CC1)c1cccs1	-	-	-	-	-	-
Cc1c(C(=O)NCCSCc2c(F)cccc2Cl)cnn1-c1ccc(F)cc1	-	-	?	-	-	-
O=C(CSc1nnc(-c2cnccn2)n1Cc1ccco1)c1ccccc1	-	-	-	-	17135	-
Cc1ccccc1C1=C/C(=C(\SS/C(C(=O)c2ccc(OCC(=O)O)c(Cl)c2Cl)=C2\C=C(c3ccccc3C)SS2)C(=O)c2ccc(OCC(=O)O)c(Cl)c2Cl)SS1	-	-	-	-	-	-
Cc1ccc(C(=O)Nc2ccc(Br)cc2)cc1S(=O)(=O)Nc1ccccn1	-	-	-	-	-	125
O=C(NCCCN1CCN(c2cccc(Cl)c2)CC1)C1(S(=O)(=O)c2ccc(Cl)cc2)CC1	-	-	-	-	-	-
CCC1(C)Cc2ccccc2-c2nc(NCCO)n(-c3ccc(C)cc3)c(=O)c21 (stereo unspecified)	-	-	-	-	-	-
Fc1ccc(-c2nnc3ccccn23)cc1	-	-	-	-	-	-
O=C(NCc1ccccc1)C1=C[C@@H](C2CC2)C[C@@H](OCc2ccc(CO)cc2)O1	-	-	-	55	-	-
Cc1cc(N/N=C/c2ccccc2[N+](=O)[O-])nc(-n2nc(C)cc2C)n1	-	-	-	55	-	-
COc1ccccc1OCC(=O)Nc1ccc(C(N)=O)cc1	-	-	-	-	21458	-
SMILES	Anthrax LF prot	BoNT-A LC inh2	BoNT-F LC inh	PfHsp40 rescue	Autofluor counter	MazF activator
Nc1ccc2c(c1)C(=O)C(=O)c1ccccc1-2	-	-	-	-	-	-
CC(C)(C)c1ccc(C(=O)c2c[nH]c(C(=O)NCCCn3ccnc3)c2)cc1	-	?	-	-	24832	-
Cc1ccc(C)c(N2CN(Cc3ccco3)CNC2=S)c1	-	-	-	-	-	-
C=CCNC(=S)NNC(=O)c1ccco1	-	-	-	-	-	-
COc1ccccc1OCC(=O)Nc1ccc(Cl)cc1	-	?	-	-	23170	-
COc1ccc(S(=O)(=O)NC2CCCCC2)c(C)c1C	-	-	-	86	-	-
COC(=O)C1CCN(C(=O)c2ccc(Cl)c(S(=O)(=O)NCc3cccnc3)c2)CC1	-	?	-	-	23363	-
COc1ccc(-n2c(-c3ccco3)n[nH]c2=S)cc1	-	-	-	-	22219	-
CCOc1ccc(NC(=O)CCn2ccnc2)cc1	-	-	-	-	-	-
Cc1ccc(CNC(=O)C(c2ccccc2)c2ccccc2)cc1	-	-	-	-	-	-
Cc1cc(-c2c(C(=O)N3CCOCC3)c(C)nn2-c2cccc(C(F)(F)F)c2)no1	-	?	?	-	-	-
Cc1ccc(-c2noc(-c3ccccc3C(=O)N3CCOCC3)n2)cc1	-	-	-	-	-	-
